“And” between values parts separate entries of the source, which are not always exact repeats. Equal values may be shown once. The source made the active and inactive calls. Unless noted, no rule for the calls is given here.

This note sets out measurements from PubChem BioAssay.

A short description of test [1]: modulation of C. elegans fzo-1 (AID 1259413).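 Also: fzo-1 mutant C. elegans worms in liquid wells.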 The note with it: C. elegans fzo-1 modulator screen, mean read-out; stronger effect = higher value.
Test [2] can be described thus: P. berghei load reduction in hepatocytes – cell-based, HepG2, luciferase luminescence, HepG2 viability, primary screen (AID 624349; in the data active = parasite load remaining mostly below about 12%, no sharp cut-off; inactive = mostly above about 10%;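 also: 100% = mean of DMSO negative control wells on the same plate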). The note with it: P. berghei liver stage in HepG2, luciferase luminescence, concentration not given here; parasite load remaining: stronger effect = lower value; viability: measured here: HepG2 viability without parasites.
Test [3] can be described thus: signal quenchers or enhancers, Cy5 substrate/SSB – biochemical, NIH Clinical Collection, E. coli SSB, artefact control for HCV NS3 helicase inhibitor project (AID 743268). Conditions: Cy5-oligo bound E. coli SSB, fluorescence interference.
In test [4] the test system is Hepatitis C virus NS3 helicase. As to the kind of experiment: blockers of NS3h binding to DNA – biochemical, fluorescence polarization, NIH Clinical Collection, primary screen (AID 743270). Conditions: NS3 helicase binding to Cy5-dT15 DNA, stronger effect = higher value, concentration not given here. In general terms: Polarisation of emitted light reports the rotation of a fluorescent probe.

The target of test [5] is Single-stranded DNA-binding protein (Escherichia coli (strain K12)) (UniProt P0AGE0). As to the kind of experiment: SSB-ssDNA binding inhibitors – biochemical, fluorescence polarization, NIH Clinical Collection, counter-screen for HCV NS3 helicase inhibitor project (AID 743271; in the data active = inhibition above about 28%). The note with it: E. coli SSB-DNA binding, stronger effect = higher value, concentration not given here.
Test [6] can be described thus: compounds distorting NS3 helicase fluorescence signal – biochemical, NIH Clinical Collection, artefact control for HCV NS3 helicase inhibitor project (AID 743272).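 Also: HCV NS3 helicase with a Cy5 labelled single stranded DNA probe.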 Conditions: fluorescence interference counterscreen, HCV NS3 helicase assay; stronger effect = lower value. In general terms: Counterscreens check selectivity or assay interference.
Test [7] concerns Neuropilin-2 / VEGF-C interaction (human). As to the kind of experiment: small molecules blocking Neuropilin-2/VEGF-C interaction – biochemical, microplate binding format, z-score (AID 743281). The note with it: microplate NRP2/VEGF-C binding assay; stronger effect = lower value.
Test [8] can be described thus: viability loss with induced miR-34 in A549 – imaging, A549 dox-inducible miR-34, nuclei and caspase counts, primary screen (AID 1347080;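 active = compounds whose cell count with miR-34 switched on is under 0.7 times the count with it off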). The note with it: A549 miR-34 inducible, Hoechst nuclei count, 48 h.
A short description of test [9]: galactose survival enhancers in mitochondrial complex I cybrids – cell-based, galactose medium, ATP luminescence, primary screen (AID 1645843;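 active = z-score of at least 1.8 in each of two replicates, scored against plate mean and spread of sample wells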;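 also: positive z means more ATP and so rescue of galactose-driven cybrid death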). The note with it: complex I mutant cybrid cells, 72 h, stronger effect = higher value.
Test [10] in a line: MELAS cybrid and Rieske KO viability enhancers – cell-based, MELAS cybrids, Rieske KO mouse fibroblasts, CellTiter-Glo, primary screen (AID 1508586;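 active = mean z-score across replicates of 1.96 or higher in either the MELAS or the Rieske mutant cell line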;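 also: z relative to plate mean and SD of compound and empty wells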). Conditions: low glucose. (In general: In ATP-based viability assays light output follows the ATP content of the culture.)
Where [11] appears, read: stronger effect = lower value, cell number ratio, induced over uninduced.
Where [12] appears, read: measured here: relative caspase fold change +Dox/-Dox.
Where [13] appears, read: measured here: total cells with miR-34 induction, stronger effect = lower value.
Setting [14] is: measured here: total cells without miR-34 induction.
Setting [15] is: MELAS cybrid survival, CellTiter-Glo 48 h, stronger effect = higher value.
[16] abbreviates: Rieske KO mouse fibroblast survival, CellTiter-Glo 72 h.

As for `CCCC1O[C@@H]2C[C@H]3[C@@H]4CCC5=CC(=O)C=CC5(C)[C@H]4[C@@H](O)CC3(C)C2(C(=O)CO)O1` (stereo partly drawn), the mean signal in [1] is 259 (inactive).
As for `CS(=O)(=O)c1ccc(-c2cc(Br)sc2-c2ccc(F)cc2)cc1`, the parasite load remaining in [2] is 10.4% (inactive). Moreover, the viability in [2] was 69.4%. Further, the fluorescence ratio in [3] was 0.96 (inactive); in [6] it was 0.95 (inactive). Besides, the inhibition was 5.02% (inactive) in test [4] and 4.33% (inactive) in [5]. The z-score in test [7] is -0.424 (inactive); in [9], -0.985 (inactive) and -0.57 (inactive). In addition, the mean signal in [1] was 233 (inactive). For the same compound, the fold change is 0.877 (inactive) and 0.852 (inactive) and 0.867 (inactive) in [8] (setting [11]); 1.92 and 0.768 and 0.919 in [8] (setting [12]). Also, the cell count is 8710 and 4800 and 6290 in test [8] (setting [13]); 9930 and 5630 and 7260 in test [8] (setting [14]).
Consider `CC(C)N=c1cc2n(-c3ccc(Cl)cc3)c3ccccc3nc-2cc1Nc1ccc(Cl)cc1`, for which the fluorescence ratio in [3] was 0.94 (inactive); in [6], 0.96 (inactive). In addition, the figures for the inhibition in test [4] and in [5] were 8.52% (inactive) and 6.69% (inactive), respectively. Besides, the z-score in test [7] is 1.38 (inactive); in test [10] (setting [15]), -0.332 (inactive) and -3.07 (inactive); in test [10] (setting [16]), 0.691 and -0.422; in test [9] it was -1.15 (inactive). In addition, the mean signal in test [1] is 220 (inactive).
Regarding `CC(=O)SCC(Cc1ccccc1)C(=O)NCC(=O)OCc1ccccc1` (stereo not drawn), the fluorescence ratio in [3] was 0.96 (inactive); in test [6], 0.86 (inactive). For the same compound, the inhibition in test [4] was 3.56% (inactive); in test [5], 2.21% (inactive). Also, the z-score in test [7] is -0.263 (inactive); in test [10] (setting [15]), -0.406 (inactive) and 0.283 (inactive) and 0.224 (inactive); in [10] (setting [16]), 0.561 and 0.494 and -0.589; in test [9], 0.9 (inactive) and 0.57 (inactive). In [1], the mean signal was 251 (inactive).
For the compound `CC(=O)OCC(=O)C12OC(C)(C)O[C@@H]1C[C@H]1[C@@H]3C[C@H](F)C4=CC(=O)C=CC4(C)[C@@]3(F)[C@@H](O)CC12C` (stereo partly drawn), the mean signal in test [1] is 228 (inactive).
Regarding `CO/N=C(/C(=O)NC1C(=O)N2C(C(=O)O)=C(COC(C)=O)CSC12)c1csc(N)n1` (stereo not drawn), in test [1], the mean signal was 238 (inactive).
Take `C#C[C@]1(O)CC[C@H]2[C@@H]3CCC4=Cc5oncc5CC4(C)[C@H]3CCC21C` (stereo partly drawn): the mean signal in test [1] is 250 (inactive). Also, the fold change was 0.894 (inactive) in test [8] (setting [11]) and 1.79 in test [8] (setting [12]). In addition, the values for the cell count in [8] (setting [13]) and in [8] (setting [14]) were 7310 and 8170, respectively. The z-score in test [9] was -0.725 (inactive).
As for `CC(=O)OC1C([N+]2(C)CCCCC2)C[C@H]2C3CC[C@H]4C[C@H](OC(C)=O)C([N+]5(C)CCCCC5)CC4(C)[C@H]3CCC12C` (stereo partly drawn), the parasite load remaining in test [2] was 86.3% (inactive). This compound also displayed a viability in test [2] of 68.8%. For the same compound, the fluorescence ratio was 0.94 (inactive) in [3] and 0.71 (active) in test [6]. Moreover, the inhibition in [4] was -0.4% (inactive); in test [5], 11.4% (inactive). In test [7], the compound was called inactive. For the same compound, the mean signal in test [1] is 283 (inactive).
As to `Cc1c(O)c(=O)ccn1C`, the parasite load remaining in [2] was 103% (inactive). In test [2], the viability was determined as 77.2%. Moreover, the fluorescence ratio was 0.96 (inactive) in [3] and 0.92 (inactive) in test [6]. Also, the inhibition in test [4] is 1.98% (inactive); in [5], 6.83% (inactive). Moreover, the values for the z-score in [7] and in test [9] were -1.2 (inactive) and 0.65 (inactive), respectively. The mean signal in test [1] is 235 (inactive). The fold change is 0.87 (inactive) and 0.909 (inactive) in test [8] (setting [11]); 0.877 and 1.84 in test [8] (setting [12]). Further, the cell count in test [8] (setting [13]) is 8280 and 9190; in [8] (setting [14]) it was 9520 and 10100.
Turning to `CO/N=C(/C(=O)N[C@@H]1C(=O)N2C(C(=O)O)=C(COC(N)=O)CS[C@H]12)c1ccco1`, the mean signal in [1] is 235 (inactive).
Same read-out and setting: the result for `C[C@H](CCC(=O)O)[C@H]1CC[C@H]2[C@@H]3[C@@H](O)C[C@@H]4C[C@H](O)CCC4(C)[C@H]3CCC12C` (stereo partly drawn) reads 253 (inactive).

The term viability denotes a per cent measure of how many cells are alive, often set against a control. Broadly, the inhibition is the drop in the measured response relative to a control, in per cent.
